Rows were chosen to be rich in hits. Some 0.43% of all compounds tested hit in one or more screens of this group.
Menin-MLL TR inh = inhibitors of human menin-MLL interaction, mutant MLL peptide. 270,000 tested, 0.23% active. AID 1768. Menin + Texas Red MLL mutant peptide, fluorescence polarization. Potency, µM (highest dose often 61.6 µM), inactives show at the highest dose FP activity change, negative = inhibition, hits mostly inhibitors; active = well fitted inhibition curve with a large enough effect in the polarisation, with a control signal flat, not every such curve was filed as active; inconclusive = small, poorly fitted or top-dose-only effect, or effect the other way, or a change in a side signal; inactive = no such curve, though single readings can be large or run the other way; the % refers to the polarisation; note: potency is the fitted concentration of half-maximal effect; % of control where 0% means no effect
Target sequence (O00255 whole entry, looked up): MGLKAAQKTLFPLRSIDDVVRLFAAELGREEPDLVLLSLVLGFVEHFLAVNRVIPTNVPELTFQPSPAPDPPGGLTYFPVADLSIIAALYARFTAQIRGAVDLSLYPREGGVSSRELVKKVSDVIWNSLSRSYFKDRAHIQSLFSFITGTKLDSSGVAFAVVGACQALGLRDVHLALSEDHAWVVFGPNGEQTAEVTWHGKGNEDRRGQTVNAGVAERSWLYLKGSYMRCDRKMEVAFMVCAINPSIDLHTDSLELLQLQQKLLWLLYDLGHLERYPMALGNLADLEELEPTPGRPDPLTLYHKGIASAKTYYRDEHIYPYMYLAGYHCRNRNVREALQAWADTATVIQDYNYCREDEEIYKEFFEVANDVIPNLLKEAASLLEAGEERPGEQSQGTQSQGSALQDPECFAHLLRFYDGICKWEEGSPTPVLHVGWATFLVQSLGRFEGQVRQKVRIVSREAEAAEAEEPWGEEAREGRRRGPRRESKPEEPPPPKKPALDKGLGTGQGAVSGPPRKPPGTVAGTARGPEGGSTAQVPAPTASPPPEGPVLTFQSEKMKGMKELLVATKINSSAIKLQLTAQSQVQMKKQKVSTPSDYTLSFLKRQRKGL
MLL CXXC-DNA inh = blocks binding of human MLL CXXC domain to DNA. MLL-CXXC / FITC-HOXA9 DNA fluorescence polarization. 290,000 tested, 0.037% active. Q03164. Potency, µM (series often up to 115 µM), inactives show at the top dose activity change, negative = inhibition, most hits filed as inhibitors. AID 2662; active = well fitted inhibition curve with a large enough effect in the polarisation, with a control signal flat, not every such curve was filed as active; inconclusive = small, poorly fitted or top-dose-only effect, or effect the other way, or a change in a side signal; inactive = no such curve, though single readings can be large or run the other way; the % refers to the polarisation; note: potency is the fitted concentration of half-maximal effect
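Steps: dispense CXXC domain solution (7 uM) → pin compounds or unlabeled HOX-A9 DNA control → 5 min ambient → add FLSN-HOX-A9 solution (50 nM) → spin → 30 min ambient → fluorescence polarization. Tris pH 7.5/NaCl/DTT/BSA buffer.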
RGS12 GoLoco inh = blocks human Gai1 binding to RGS12 GoLoco peptide, red readout | P63096 | Gai1:RGS12 GoLoco peptide FP, rhodamine, 10 min | Potency, µM (top dose mostly 61.6 µM), without a hit: top-dose activity, negative = inhibition, most hits filed as inhibitors | 230,000 tested, 0.44% active | AID 880; active = well fitted inhibition curve with a large enough effect, not every such curve was filed as active; inactive = no such curve, though single readings can be large or run the other way; note: potency is the fitted concentration of half-maximal effect; % is set by controls: 0 for no effect and ±100 for the full control effect; nearly all actives have a fitted effect of over 30% in size
Tb PFK inh-1 = inhibitors of T. brucei phosphofructokinase; AID 485367; T. brucei PFK, ADP-Glo luminescence; Potency, µM (titrated, usually from 57.5 µM), inactives show at the highest dose activity, negative = inhibition, actives largely listed as inhibitors; O15648; 330,000 tested, 0.17% active;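 note: potency is the fitted concentration of half-maximal effect; 0% = uninhibited 1x PFK enzyme wells and -100% = no-enzyme wells; nearly all actives have a fitted effect of over 60% in size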
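ADP-Glo luminescence quantified ADP after 45 min at room temperature, with 1.25 nM T. brucei PFK, 0.1 mM ATP and 0.5 mM fructose-6-phosphate in pH 8.0 TEA buffer. qHTS titrations up to 57 µM; curves classified by quality.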
Menin-MLL FL inh = menin-MLL binding inhibition, fluorescein peptide | Fluorescence polarization, fluorescein-MLL peptide displacement from menin | FP activity change, % at 61.4 µM | 290,000 tested, under 10 active; active = well fitted curve in the direction sought with a large enough effect in the polarisation, not every such curve was filed as active; inconclusive = small, poorly fitted or top-dose-only effect, or effect the other way, or a change in a side signal; inactive = no such curve, though single readings can be large or run the other way; the % refers to the polarisation; note: % of control where 0% means no effect
TbPFK ATP = orthogonal confirmation of T. brucei phosphofructokinase inhibitors | shares compounds with Tb PFK inh-1 | Tb PFK enzyme, ATP depletion, Kinase-Glo Plus luminescence | Potency, µM (top dose mostly 57.5 µM), without a hit: at the top dose inhibition | 1,100 tested, 47% active; calls by dose curve; note: potency is the fitted concentration of half-maximal effect; nearly all actives have a fitted effect of over 60% in size
Tb PFK inh-2 = T. brucei PFK enzyme inhibition, hit validation; 1,100 tested, 41% active; purified T. brucei PFK, ADP-Glo luminescence, 45 min; Potency, µM (titrated, usually from 57.5 µM), inactives show at the top dose activity change, negative = inhibition, usual class: inhibitors; shares compounds with Tb PFK inh-1;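 note: potency is the fitted concentration of half-maximal effect; plate controls were full PFK enzyme control for no effect and no enzyme control for full effect; nearly all actives have a fitted effect of over 60% in size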
* hit, by the source's call; ? = inconclusive; . = not tested or not shown; [ ] = another dose, or the depositor's remark. Unless noted, calls come from the whole dose curve; as a rule, active = well fitted inhibition curve with a large enough effect; inconclusive = small, poorly fitted or top-dose-only effect, or effect the other way; inactive = flat fitted curve, though single readings scatter.

SMILES	Menin-MLL TR inh	MLL CXXC-DNA inh	RGS12 GoLoco inh	Tb PFK inh-1	Menin-MLL FL inh	TbPFK ATP	Tb PFK inh-2
Cc1nn(-c2ccc(N3CCOCC3)nn2)c(C)c1CCC(=O)NCc1ccc(F)cc1	15.3%	4.4%	.	-2.4%	-0.4	.	.
CNc1cccccc1=S	9.8%	-10.2%	-32.3%	12µM*	8.9	?	?
COC(=O)c1sc(NC(=O)c2cc(-c3ccccc3)nc3ccccc23)c(C#N)c1C	?	-0.9%	-1.1%	6.75µM*	15.3	8.49µM*	15.1µM*
C#CCNc1ccc([N+](=O)[O-])cc1	-18.6%	6.7%	3.7%	23.9µM*	-3.9	21.3µM*	26.9µM*
Cc1ccc(C(=O)CSc2nnc(CNc3ccc(F)cc3)o2)cc1	?	-0.9%	-2.4%	16.9µM*	1.1	?	23.9µM*
COc1ccc(C2Nc3ccccc3C(=O)N2Cc2ccccc2)cc1COc1ccc(Cl)cc1Cl (configuration not stated)	.	.	.	-0.9%	.	.	.
CCOC(=S)SSC(=S)OCC	-6.4%	-3.2%	.	.	-3.1	.	.
Cc1nn(C)cc1/C=N\NC(=O)c1ccc(Cn2cc(Cl)cn2)cc1	6.5%	0.5%	3.5%	26.9µM*	4.5	9.53µM*	?
C[C@@H]1CCC2[C@](C)(CO)[C@@H](O)CC[C@]2(C)[C@]12CCC(CO)(CCO)O2 (some centres not stated)	-1.8%	.	5.0%	.	-3.7	.	.
O=C1C(Cl)=C(N2CCCCC2)C(=O)N1c1ccccc1	-6.9%	-0.8%	-11.0%	?	3.6	-19.3%	13.2%
Cc1ccc(CC(=O)NNC(=O)c2ccncc2)cc1C	.	.	.	?	.	13.5µM*	21.3µM*
CN(C)C(=S)SC(=S)N(C)C	-8.8%	-10.7%	1.1%	.	-4.5	.	.
C/C(C/C(C)=C1/SC(=S)NC1=O)=C1\SC(=S)NC1=O	65.8%	?	9.5%	?	?	-29.4%	?
O=C(NCc1ccc(F)cc1)C(=O)NCC1CCCN1S(=O)(=O)c1ccccc1 (configuration not stated)	.	.	.	?	.	23.9µM*	?
CCC(C(=O)OCc1csc(CC(=O)Nc2ccccc2C)n1)c1ccccc1 (configuration not stated)	.	.	.	-15.9%	.	.	.
CC(=O)NN1C(=O)/C(=C\c2ccc(Cl)cc2)SC1=S	1.8%	1.4%	12.1%	-1.5%	-1.6	.	.
CNc1nc(-c2ccccc2)[n+](-c2ccc(C)cc2)s1	?	-2.8%	.	?	5.2	.	.
Cc1ccc(NCc2ccc(O)c3ncccc23)cc1C	-6.9%	26.6%	9.4%	-0.5%	2.3	.	.
CN(C)S(=O)(=O)c1ccc2[nH]cc(/C=C/c3nc4ccccc4c(=O)n3-c3ccccc3)c2c1	-17.6%	10.3%	4.4%	-5.8%	13.0	.	.
O=C(Nc1nccs1)c1ccc(CSc2ccccc2)o1	.	10.6%	.	-0.7%	.	.	.
COc1ccc(C(=O)COC(=O)/C=C/c2ccccc2)cc1	?	2.8%	.	1.2%	1.0	.	.
COc1ccc(OC)c(NC(=O)COC(=O)c2cc3c(s2)CCC3)c1	?	-3.1%	9.7%	?	-1.8	?	?
O=C(CCNc1cccc(Cl)c1)c1ccco1	7.6%	82.5%	5.2%	-22.5%	3.0	.	.
O=C(NNC(=O)c1ccccc1F)c1ccc2nc[nH]c2c1	.	0.5%	.	-10.1%	.	.	.
Cc1ccc(S(=O)(=O)NCCNc2ccc([N+](=O)[O-])cc2)cc1	?	17.3%	.	-16.9%	-3.6	.	.
SMILES	Menin-MLL TR inh	MLL CXXC-DNA inh	RGS12 GoLoco inh	Tb PFK inh-1	Menin-MLL FL inh	TbPFK ATP	Tb PFK inh-2
Nc1nc2ccccc2n1CCOc1ccc(F)cc1	2.6%	1.3%	.	?	-0.1	13.5µM*	21.3µM*
CC(C)(CS(=O)(=O)[O-])NC(=O)CC[N+](C)(C)CCO	25.3%	4.1%	1.9%	0.675µM*	-1.6	0.239µM*	0.426µM*
Cn1c2cc(B(O)O)sc2c2cnn(Cc3ccc(F)cc3F)c(=O)c21	.	.	.	-16.3%	.	.	.
CC(C)C(=O)SCCCCCCC(=O)Nc1nc(-c2ccccc2)cs1	9.6%	.	.	.	-3.5	.	.
Cc1cc(C)n2nc3ccccc3c2n1	-5.4%	1.2%	1.7%	-3.6%	-2.1	.	.
CC(C)c1onc(-c2c(Cl)cccc2Cl)c1COc1ccc(/C=C/c2cccc(C(=O)O)c2)c(Cl)c1	?	.	.	.	-6.9	.	.
O=C(/C=C/c1ccccc1)Nc1cccc(S(=O)(=O)Nc2ccccc2F)c1	?	0.8%	-30.0%	6.75µM*	4.0	4.26µM*	6.01µM*
CCN(CC)C(=O)CSc1nnc2nnc3cc(OC)ccc3n12	.	?	-1.4%	-0.7%	?	.	.
Cc1c(-c2ccc(Cl)cc2)oc(=O)c2c(N)n(-c3ccccc3)nc12	-6.3%	0.9%	-0.2%	?	-0.6	?	?
CCOc1cc(C(=O)OCc2ccc([N+](=O)[O-])cc2)ccc1OCC(=O)N1CCOCC1	.	.	.	?	.	15.1µM*	26.9µM*
CCN(C(=O)c1ccc(S(=O)(=O)N2CCC(C)CC2)cc1)C1CCS(=O)(=O)C1 (configuration not stated)	.	.	.	1.3%	.	.	.
O=C(O)c1ccc(N2C(=O)Nc3ccccc3N2O)cc1	-4.9%	13.7%	-6.1%	7.7%	1.9	.	.
O=C(Cc1ccc(Cl)c(Cl)c1)NNC(=S)NCC1CCCO1 (configuration not stated)	.	13.7%	.	?	.	21.3µM*	?
O=C(O)C1C2C=CC(C2)C1C(=O)Nc1ccc(Cl)c(Cl)c1 (configuration not stated)	-5.6%	-5.4%	.	21.3µM*	1.9	18.3%	-13.2%
O=C(O)CCCNc1ccc(S(=O)(=O)Nc2ccccc2C(=O)O)cc1C(=O)O	21.0%	-7.5%	-6.7%	?	-8.8	-25.7%	?
O=C(COc1ccccc1[N+](=O)[O-])N/N=C/c1ccc(O)c([N+](=O)[O-])c1	?	-3.5%	0.5%	?	1.2	-28.4%	?
C1=C(CN2CCOCC2)COc2c1cccc2OC[C@@H]1CNCCO1	6.0%[24.8 µM]	.	5.8%	.	-6.7	.	.
Cc1ccc(NC(=O)CN(C)C(=O)c2cccc(-n3cccc3)c2)cc1	.	.	.	?	.	?	?
COc1ccc([C@H]2c3cc(OC)c(OC)cc3C[C@@H](C)[C@@H]2C)cc1OC	-0.9%	.	4.5%	.	1.7	.	.
CS(=O)(=O)NNC(=O)c1cc2cc3ccccc3nc2s1	-1.4%	-2.9%	1.8%	?	5.6	-22.5%	20.9%
O=Cc1cccc(OC(=O)/C=C/c2ccco2)c1	?	46.8%	.	23.9µM*	?	6.75µM*	12µM*
